High-throughput results as filed in PubChem.
Shiga inhibitor: A qHTS for Small Molecule Inhibitors of Shiga Toxin | Vero cells, Shiga toxin protein synthesis inhibition reporter | inhibition, % at 38.7 µM | hit rate 9.2% among 290,000; in the data active means inhibition mostly above about 28%, no sharp cut-off; inactive means mostly below about 43%; further: 0% is about no effect
HCMV antiviral: qHTS Assay for inhibitors of the human cytomegalovirus (HCMV); HFF cells, HCMV-luciferase reporter, 72 h; stronger effect = lower value; activity change, negative = inhibition, % at 57.5 µM; hit rate 4.5% among 410,000; AID 1259415, 2018; in the data active means activity change below about -60%; inconclusive means no clear call, values can overlap the other calls; inactive means above about -39%; further: on the % scale 0 is the no-effect control and ±100 the full control effect
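Human foreskin fibroblasts infected with luciferase-reporter HCMV at MOI 1 PFU/cell, compounds at two doses. Luciferase measured 72 h post infection; normalized to buffer-only basal and Salinomycin (10uM) controls.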
Cycloheximide cs: Cycloheximide Counterscreen for Small Molecule Inhibitors of Shiga Toxin; cell reporter, cycloheximide protein synthesis inhibition counterscreen; max response, %; hit rate 12% among 300,000; AID 2314, 2010; in the data active means max response mostly above about 13%, no sharp cut-off; inactive means mostly below about 14%; further: read at 38.3 µM for the half of the compounds with a filed dose; 0% is about no effect
Pf growth 48h: Primary qHTS for delayed death inhibitors of the malarial parasite plastid, 48 hour incubation. P. falciparum luciferase growth in erythrocytes, 48 h. Potency, µM (titrated, usually from 28.7 µM), for the others: at the highest dose activity change, negative = inhibition, usual class: inhibitors. hit rate 5.9% among 310,000. AID 504832, 2011; further: potency means the concentration at half of the fitted maximal effect; on the % scale 0 is the no-effect control and ±100 the full control effect
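Parasite viability was followed by luminescence of a genomically integrated firefly luciferase. Cultures held 0.1% parasitemia at 2% hematocrit (final), incubated under 5% CO2 at 37 C.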
Pf growth 96h: Primary qHTS for delayed death inhibitors of the malarial parasite plastid, 96 hour incubation. P. falciparum luciferase reporter growth, 96 h. Potency, µM (doses to about 28.7 µM), without a hit: at the highest dose activity change, negative = inhibition, most hits filed as inhibitors. hit rate 6.9% among 320,000; further: potency means the concentration at half of the fitted maximal effect; on the % scale 0 is the no-effect control and ±100 the full control effect
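Luminescence readout: decreased luciferase signal marks inhibited growth of reporter-expressing P. falciparum in infected red cells (2% hematocrit, 0.05% parasitemia final), exposed to compound two generations (96 h, 37 C, 5% CO2).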
HCV inh: qHTS Assay for Inhibitors of Hepatitis C Virus (HCV); Potency, µM (doses to about 41.8 µM), inactives show top-dose activity change, negative = inhibition, usual class: inhibitors; Huh7.5.1 HCVcc-Cre infection, luciferase reporter, 44 h; hit rate 3.4% among 340,000; further: potency means the concentration at half of the fitted maximal effect; on the % scale 0 is the no-effect control and ±100 the full control effect
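Cells seeded at 1,000/well and cultured 4 h, then compounds added followed by HCVcc-Cre virus (~0.5 moi). After 44 h further culture, luciferase substrate was added, plates held 15 min at room temperature, and luminescence read for 15 sec.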
Numbers without * were called inactive. Sampled rows, rich in hits. Any-hit rate of the full collection: about 21%. Unless noted, the call rests on the fitted dose curve; in most records, active means well fitted inhibition curve with a large enough effect; inconclusive means small, poorly fitted or top-dose-only effect, or another doubt; inactive means no such curve, though single readings can be large or run the other way.

Results for COc1ccc(CNC(=O)CSc2ncn[nH]2)cc1OC ?
Shiga inhibitor: -11; HCMV antiviral: -6; Cycloheximide cs: 0; Pf growth 48h: 0%; Pf growth 96h: 1%; HCV inh: 5%

How did Cc1[nH]c2ccccc2c1C(=O)C(=O)NC1CC1 do in these assays?
Shiga inhibitor: 94*; HCMV antiviral: inconclusive; Cycloheximide cs: 48*; Pf growth 48h: 49%; Pf growth 96h: inconclusive; HCV inh: 8%

What do the screens show for `CCOc1ccc(CCNC(=O)C2CC(C)=CCC2C(=O)O)cc1OCC` (stereo unspecified)?
Shiga inhibitor: -5; HCMV antiviral: inconclusive; Cycloheximide cs: -2; Pf growth 48h: 2%; Pf growth 96h: inconclusive; HCV inh: -2%

Results for Cc1ccc(NC(=O)CCc2c(C)nn(-c3ccc(N4CCOCC4)nn3)c2C)cc1C ?
Shiga inhibitor: 50*; HCMV antiviral: 0; Cycloheximide cs: 20*; Pf growth 48h: -24%; Pf growth 96h: 14%; HCV inh: -19%

Results for CCCCNC(=O)CNC(=O)c1nn(-c2ccc(OC)c(OC)c2)c(=O)c2ccccc12 ?
HCMV antiviral: -13

How did CCc1ccc(CNc2ccc(O)cc2)cc1 do in these assays?
Shiga inhibitor: 14; Cycloheximide cs: 9; Pf growth 48h: 12µM*; Pf growth 96h: 56%; HCV inh: -3%

Results for Cc1noc(C)c1NC(=O)N(C)C[C@@H]1Oc2c(NC(=O)c3ccncc3)cccc2C(=O)N([C@H](C)CO)C[C@@H]1C ?
HCMV antiviral: -28; HCV inh: 2%

How did O=C(N/N=C/C=C/c1ccccc1)c1ccccc1Br do in these assays?
Shiga inhibitor: 41; HCMV antiviral: 0; Cycloheximide cs: 26*; Pf growth 48h: 1%; Pf growth 96h: -17%; HCV inh: 22%

How did O=C(NN=C1CCCCCC1)c1cc2ccccc2cc1O do in these assays?
Shiga inhibitor: 18; HCMV antiviral: 50; Cycloheximide cs: 8; Pf growth 48h: inconclusive; Pf growth 96h: 5%; HCV inh: 7%

What do the screens show for `CN(CC(=O)Nc1cc(Cl)ccc1Cl)C1CCS(=O)(=O)C1` (stereo unspecified)?
HCMV antiviral: 11; Pf growth 48h: -11%; Pf growth 96h: -1%; HCV inh: -1%

Results for Cc1c(C(=O)NCCc2ccc(S(N)(=O)=O)cc2)sc2nc3n(c(=O)c12)CCCC3 ?
HCMV antiviral: -4

What do the screens show for `Cc1ccc(C(=O)Nc2cccnc2)cc1C`?
HCMV antiviral: 40

How did COc1ccc(C(=O)N(Cc2ccccc2)c2cccc(C)c2)c(OC)c1OC do in these assays?
Shiga inhibitor: -25; HCMV antiviral: -36; Cycloheximide cs: -2; Pf growth 48h: 0%; Pf growth 96h: inconclusive; HCV inh: inconclusive

What do the screens show for `COc1ccc(/C=N/N=C2/NC(=O)C(CC(=O)O)S2)cc1OCc1ccccc1Cl` (stereo unspecified)?
Shiga inhibitor: -11; HCMV antiviral: 64; Cycloheximide cs: -1; Pf growth 48h: 10%; Pf growth 96h: 384%; HCV inh: 33%

Results for Cc1ccc(S(=O)(=O)N2CCOC23CCN(S(=O)(=O)c2c(C)cc(C)cc2C)CC3)cc1 ?
HCMV antiviral: -98*; Pf growth 48h: inconclusive; Pf growth 96h: 4.7µM*; HCV inh: inconclusive

How did CCNC(=O)c1c2c(nc3ccccc13)C(=O)N(C1CCCCC1)C2 do in these assays?
HCMV antiviral: 20

What do the screens show for `COc1ccc(C(=O)NCC(=O)OCC(=O)c2c[nH]c3ccccc23)cc1`?
HCMV antiviral: 34

What do the screens show for `Cc1cc(C)c(C#N)c(SCC(=O)c2cccs2)n1`?
Shiga inhibitor: 61*; HCMV antiviral: 197; Cycloheximide cs: 19*; Pf growth 48h: 73%; HCV inh: -13%

How did Cc1cc(C)cc(N(CCC#N)C(=O)CSc2ncnc3sccc23)c1 do in these assays?
HCMV antiviral: inconclusive; Pf growth 48h: 12µM*; Pf growth 96h: inconclusive; HCV inh: inconclusive

What do the screens show for `O=C(Nc1ccc(C(F)(F)F)cc1)C1(c2ccccc2)CC1`?
Shiga inhibitor: 18; HCMV antiviral: 7; Cycloheximide cs: 12*; Pf growth 48h: 4%; Pf growth 96h: 21%; HCV inh: 1%

How did CCn1cc(C(=O)NCc2ccc3c(c2)OCO3)c(=O)c2cc(F)c(N3CCN(C)CC3)cc21 do in these assays?
Shiga inhibitor: -24; HCMV antiviral: -4; Cycloheximide cs: -4; Pf growth 48h: inconclusive; Pf growth 96h: 1%; HCV inh: inconclusive

Results for CCCCCc1cc(=O)oc2c(C(CCN3CCCC3)c3cc(OC)c(OC)c(OC)c3)c(OC)cc(OC)c12 (stereo unspecified) ?
Shiga inhibitor: -14; HCMV antiviral: -28; Cycloheximide cs: -14; Pf growth 48h: 2.6µM*; Pf growth 96h: 3.3µM*; HCV inh: inconclusive

Results for O=C(Nc1ccc(N2CCOCC2)c(Cl)c1)c1cccc(F)c1 ?
Shiga inhibitor: 119*; HCMV antiviral: 46; Cycloheximide cs: 44*; Pf growth 48h: 124%; HCV inh: inconclusive

How did CCOC(=O)Cc1csc(NC(=S)NC(=O)CC(C)C)n1 do in these assays?
Shiga inhibitor: 12; HCMV antiviral: -27; Cycloheximide cs: -3; Pf growth 48h: -17%; Pf growth 96h: 0%; HCV inh: inconclusive

How did NC(=O)c1ccc(NC(=O)C#Cc2ccccc2)cc1 do in these assays?
Shiga inhibitor: 56*; HCMV antiviral: -103*; Cycloheximide cs: 35*; Pf growth 48h: inconclusive; Pf growth 96h: inconclusive; HCV inh: inconclusive

What do the screens show for `COc1ccc(CCNC(=S)NCc2ccc(Cl)c(Cl)c2)cc1OC`?
Shiga inhibitor: -11; HCMV antiviral: -38; Cycloheximide cs: -3; Pf growth 48h: inconclusive; Pf growth 96h: 25%; HCV inh: -21%

Results for COc1cccc(NC(=O)c2ccn(C)n2)c1 ?
Shiga inhibitor: 72*; HCMV antiviral: 43; Cycloheximide cs: 41*; Pf growth 48h: inactive; Pf growth 96h: inactive; HCV inh: 4%

Results for COc1ccc(-n2c(SCC(=O)O)nc3sc4c(c3c2=O)CCCC4)cc1 ?
Shiga inhibitor: 3; HCMV antiviral: -12; Cycloheximide cs: -3; Pf growth 48h: -4%; Pf growth 96h: -4%; HCV inh: 5%

What do the screens show for `Cc1cc(C)cc(NC(=O)CN2C(=O)COc3ccc(S(=O)(=O)Nc4ccccc4)cc32)c1`?
HCMV antiviral: 21
